We go through five molecules from PubChem BioAssay (EPA / NIEHS).

Inconclusive results are not listed. The source made the active and inactive calls. How the source made its calls, unless noted: active means hit-call score of the fitted dose curve at least 0.9, where 1 is the maximum; inconclusive means response in the unintended direction; inactive means score below 0.9.

Experiment [1] is described as follows: ATG_TGFb_CIS: Attagene CIS-FACTORIAL HepG2 Assay for human Transforming Growth Factor (TGF) (AID 2282967; active means hit-call score of the fitted dose curve at least 0.9, where 1 is the maximum; inactive means score below 0.9). The note with it: HepG2 Attagene CIS TGFb reporter, mRNA transcription; actives raise or lower the signal. Summed up:
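HepG2 cells transiently transfected with cis-promoter-driven multiplexed reporter units; 24 h compound exposure. Reporter mRNA measured by RT-PCR, 6-FAM labeling, HpaI digestion and capillary electrophoresis; bidirectional fit versus DMSO baseline.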

A short description of experiment [2]: ATG_VDRE_CIS: Attagene CIS-FACTORIAL HepG2 Assay for human Vitamin D Receptor Element (VDRE) (AID 2282968; active means hit-call score of the fitted dose curve at least 0.9, where 1 is the maximum; inactive means score below 0.9). The note with it: HepG2 VDRE cis-reporter transcription, actives raise or lower the signal. In short, it runs like this: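 In transiently transfected HepG2 liver cells, gain or loss of reporter mRNA after 24 h exposure is scored relative to DMSO, using fluorescence detection by capillary electrophoresis of RT-PCR products.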

Experiment [3] deals with Nuclear receptor subfamily 1 group I member 3 (Homo sapiens) (UniProt Q14994). As to the kind of experiment: ATG_CAR_TRANS: Attagene TRANS-FACTORIAL HepG2 Assay for human Constitutive Androstane Receptor (CAR) (AID 2282969).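 Further: activators raise reporter mRNA above DMSO so AC50 marks induction.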 The note with it: HepG2 Attagene TRANS-FACTORIAL CAR reporter. Summed up: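 Readout is reporter mRNA induction, quantified by fluorescent primer extension and capillary electrophoresis after RT-PCR. Cells were HepG2 transiently carrying chimeric NR-Gal4 constructs with GAL4-UAS reporters, treated for 24 h; activity scored upward from DMSO.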
Sequence of Nuclear receptor subfamily 1 group I member 3 (Homo sapiens) (Q14994 whole entry, looked up, the tested form may be a part): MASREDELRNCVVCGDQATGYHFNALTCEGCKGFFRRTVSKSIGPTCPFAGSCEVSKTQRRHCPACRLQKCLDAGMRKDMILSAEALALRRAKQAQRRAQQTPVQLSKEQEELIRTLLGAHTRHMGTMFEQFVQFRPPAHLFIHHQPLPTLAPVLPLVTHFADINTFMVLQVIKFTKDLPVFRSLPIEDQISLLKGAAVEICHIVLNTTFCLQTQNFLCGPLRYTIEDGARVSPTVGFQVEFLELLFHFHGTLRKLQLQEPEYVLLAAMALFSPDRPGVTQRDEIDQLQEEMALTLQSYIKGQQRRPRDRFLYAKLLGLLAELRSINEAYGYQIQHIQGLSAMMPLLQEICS

The target in experiment [4] is Steroid hormone receptor ERR1 (Homo sapiens) (UniProt P11474). As to the kind of experiment: ATG_ERRa_TRANS: Attagene TRANS-FACTORIAL HepG2 Assay for human Estrogen-Related Receptor alpha (ERRa) (AID 2282971). The note with it: HepG2 Attagene TRANS reporter, ERRa transactivation. In short, it runs like this: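 Transfected HepG2, 24 h dosing, ERRa-Gal4 chimera driving GAL4-UAS reporter. Readout: reporter mRNA via RT-PCR plus capillary electrophoresis (fluorescence). Positive direction vs DMSO control.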
Sequence of Steroid hormone receptor ERR1 (Homo sapiens) (P11474 whole entry, looked up, the tested form may be a part): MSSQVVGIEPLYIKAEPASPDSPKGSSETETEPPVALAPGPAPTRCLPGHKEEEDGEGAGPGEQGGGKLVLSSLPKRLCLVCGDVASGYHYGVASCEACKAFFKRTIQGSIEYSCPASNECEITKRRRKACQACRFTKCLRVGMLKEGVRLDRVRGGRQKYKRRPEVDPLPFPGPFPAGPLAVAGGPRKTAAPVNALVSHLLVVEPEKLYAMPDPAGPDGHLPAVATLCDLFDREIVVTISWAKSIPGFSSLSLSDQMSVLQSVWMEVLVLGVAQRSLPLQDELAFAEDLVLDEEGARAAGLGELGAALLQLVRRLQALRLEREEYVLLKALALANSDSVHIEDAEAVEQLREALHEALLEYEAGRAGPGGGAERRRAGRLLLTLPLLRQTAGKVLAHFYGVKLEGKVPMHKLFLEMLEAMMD

For experiment [5], the target named is X-box-binding protein 1 (Homo sapiens) (UniProt P17861). The experiment is described as follows: ATG_Xbp1_CIS: Attagene CIS-FACTORIAL HepG2 Assay for human X-box Binding Protein 1 (XBP1) (AID 2282972; active means hit-call score of the fitted dose curve at least 0.9, where 1 is the maximum; inactive means score below 0.9). The note with it: HepG2 XBP1 cis-element reporter, Attagene multiplex; actives raise or lower the signal. In short, it runs like this: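 HepG2 cells transiently transfected with multiple cis-element reporter units report endogenous TF activity; 24 h exposure, then reporter mRNA measured by RT-PCR, 6-FAM labelling, HpaI digestion and capillary electrophoresis. Bidirectional fitting versus DMSO.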
Sequence of X-box-binding protein 1 (Homo sapiens) (P17861 whole entry, looked up): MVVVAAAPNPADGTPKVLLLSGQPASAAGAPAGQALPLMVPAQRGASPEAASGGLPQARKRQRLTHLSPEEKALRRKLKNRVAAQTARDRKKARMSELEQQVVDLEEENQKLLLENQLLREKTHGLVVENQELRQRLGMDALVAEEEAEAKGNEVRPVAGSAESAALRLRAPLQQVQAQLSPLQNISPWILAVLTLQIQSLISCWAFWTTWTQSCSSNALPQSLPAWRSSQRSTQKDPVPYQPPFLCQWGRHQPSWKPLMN

Experiment [6] can be described thus: ATG_M_19_TRANS: Attagene TRANS-FACTORIAL HepG2 Assay for M19 Transcription Factor (Internal Marker) (AID 2282974). The note with it: HepG2 Attagene TRANS-FACTORIAL M19 internal marker reporter. In short, it runs like this:
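24 h chemical exposure of transiently transfected HepG2 (MRTU library). RNA → oligo(dT) RT → PCR → 6-FAM labelling → HpaI cut → CE fluorescence. Positive-direction fit vs DMSO baseline; background internal-marker readout.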

Experiment [7] in a line: ATG_GAL4_TRANS: Attagene TRANS-FACTORIAL HepG2 Assay for GAL4 (Internal Marker) (AID 2282976). The note with it: HepG2 Attagene TRANS GAL4 internal marker reporter. In short, it runs like this:
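RT-PCR/capillary electrophoresis readout of reporter mRNA. HepG2, transient MRTU transfection (GAL4-UAS reporters), 24 h compound exposure. Background-control endpoint, positive direction vs DMSO baseline.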

For experiment [8], the target named is Estrogen-related receptor gamma (Homo sapiens) (UniProt P62508). The experiment is described as follows: ATG_ERRg_TRANS: Attagene TRANS-FACTORIAL HepG2 Assay for human Estrogen-Related Receptor gamma (ERRg) (AID 2282977).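 Further: hits increase reporter signal over DMSO so potencies reflect activators.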 The note with it: HepG2 Attagene TRANS reporter, ERRg transactivation. In short, it runs like this: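 HepG2 cells transiently transfected with multiplexed GAL4-UAS reporter units and chimeric NR-Gal4 constructs were exposed to test chemicals for 24 h. Reporter mRNA was measured by RT-PCR, 6-FAM primer extension, HpaI digestion and capillary electrophoresis; gain-of-signal versus DMSO.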
Sequence of Estrogen-related receptor gamma (Homo sapiens) (P62508 whole entry, looked up, the tested form may be a part): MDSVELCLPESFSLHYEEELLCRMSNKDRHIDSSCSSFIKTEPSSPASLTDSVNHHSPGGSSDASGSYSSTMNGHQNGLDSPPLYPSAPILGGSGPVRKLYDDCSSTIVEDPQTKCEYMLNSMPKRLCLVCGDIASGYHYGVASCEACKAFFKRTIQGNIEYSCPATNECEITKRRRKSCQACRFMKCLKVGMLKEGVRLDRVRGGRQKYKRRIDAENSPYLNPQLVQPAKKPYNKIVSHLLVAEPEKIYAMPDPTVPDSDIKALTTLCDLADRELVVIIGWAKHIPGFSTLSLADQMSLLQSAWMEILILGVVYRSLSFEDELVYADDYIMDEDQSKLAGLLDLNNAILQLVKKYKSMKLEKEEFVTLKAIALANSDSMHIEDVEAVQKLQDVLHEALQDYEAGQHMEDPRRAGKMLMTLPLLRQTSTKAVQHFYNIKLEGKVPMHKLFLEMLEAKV

Experiment [9] deals with Oxysterols receptor LXR-alpha (Homo sapiens) (UniProt Q13133). As to the kind of experiment: ATG_LXRa_TRANS: Attagene TRANS-FACTORIAL HepG2 Assay for human Liver X Receptor alpha (LXRa) (AID 2282980). The note with it: HepG2 Attagene TRANS reporter, LXRa transactivation. In short, it runs like this: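 Read-out: reporter transcript levels by RT-PCR plus capillary electrophoresis, fluorescence intensity. Transiently transfected HepG2, exogenous NR-GAL4 chimera, GAL4-UAS reporters; 24 h compound exposure. Activity = increase over DMSO negative control.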
Sequence of Oxysterols receptor LXR-alpha (Homo sapiens) (Q13133 whole entry, looked up, the tested form may be a part): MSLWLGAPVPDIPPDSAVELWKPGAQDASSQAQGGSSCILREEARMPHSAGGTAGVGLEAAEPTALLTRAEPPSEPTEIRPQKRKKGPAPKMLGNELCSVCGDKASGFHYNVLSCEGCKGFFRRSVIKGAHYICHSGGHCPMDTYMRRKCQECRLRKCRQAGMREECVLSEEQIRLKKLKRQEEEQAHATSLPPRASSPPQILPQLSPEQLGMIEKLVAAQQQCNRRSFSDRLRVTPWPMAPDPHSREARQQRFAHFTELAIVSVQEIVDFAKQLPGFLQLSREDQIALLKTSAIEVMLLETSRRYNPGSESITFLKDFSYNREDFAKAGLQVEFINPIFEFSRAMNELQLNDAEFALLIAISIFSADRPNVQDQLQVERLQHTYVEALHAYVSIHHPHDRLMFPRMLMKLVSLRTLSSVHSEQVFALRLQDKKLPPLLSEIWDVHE

Experiment [10] deals with Oxysterols receptor LXR-beta (Homo sapiens) (UniProt P55055). The experiment is described as follows: ATG_LXRb_TRANS: Attagene TRANS-FACTORIAL HepG2 Assay for human Liver X Receptor beta (LXRb) (AID 2282981). The note with it: HepG2 Attagene TRANS GAL4-LXRb reporter, mRNA. Summed up:
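Cells: HepG2, transiently transfected with GAL4-UAS reporter units plus LXRb-Gal4 fusion. Treatment: 24 h. Detection: reporter mRNA by RT-PCR, 6-FAM labelling, HpaI digestion, capillary electrophoresis.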

Experiment [11] deals with Hepatocyte nuclear factor 4-alpha (Homo sapiens) (UniProt P41235). The experiment is described as follows: ATG_HNF4a_TRANS: Attagene TRANS-FACTORIAL HepG2 Assay for human Hepatocyte Nuclear Factor 4 alpha (HNF4a) (AID 2282982). The note with it: HepG2 HNF4a transactivation reporter, mRNA readout. In short, it runs like this: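 Transfected HepG2 reporter cells are dosed for 24 h; reporter RNA is reverse-transcribed, amplified, fluorescently labelled and HpaI-digested before CE sizing. Positive-direction fit against DMSO.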
Sequence of Hepatocyte nuclear factor 4-alpha (Homo sapiens) (P41235 whole entry, looked up): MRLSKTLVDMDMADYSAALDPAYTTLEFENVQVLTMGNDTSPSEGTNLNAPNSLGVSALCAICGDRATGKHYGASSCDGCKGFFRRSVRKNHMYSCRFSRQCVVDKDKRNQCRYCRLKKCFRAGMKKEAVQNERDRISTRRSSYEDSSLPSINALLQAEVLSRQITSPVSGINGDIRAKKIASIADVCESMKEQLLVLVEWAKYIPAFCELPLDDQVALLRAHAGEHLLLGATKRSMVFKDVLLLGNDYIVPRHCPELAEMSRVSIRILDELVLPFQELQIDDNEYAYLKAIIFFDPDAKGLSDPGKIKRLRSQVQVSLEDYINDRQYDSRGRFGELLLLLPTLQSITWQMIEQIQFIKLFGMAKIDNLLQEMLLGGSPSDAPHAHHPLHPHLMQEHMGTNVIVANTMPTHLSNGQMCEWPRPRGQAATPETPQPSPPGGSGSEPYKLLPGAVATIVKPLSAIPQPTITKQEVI

Experiment [12] is described as follows: ATG_M_32_TRANS: Attagene TRANS-FACTORIAL HepG2 Assay for M32 Transcription Factor (Internal Marker) (AID 2282984).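 Further: transcript level of a background control reporter unit measured by RT-PCR and capillary electrophoresis.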 The note with it: HepG2 Attagene TRANS M32 internal marker reporter. In short, it runs like this:
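Using transiently transfected HepG2 cells exposed to test chemicals for 24 h, reporter transcripts are converted to labelled cDNA fragments and quantified by capillary electrophoresis. DMSO defines the activity baseline.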

The target in experiment [13] is Nuclear receptor subfamily 4 group A member 2 (Homo sapiens) (UniProt P43354). The experiment is described as follows: ATG_NURR1_TRANS: Attagene TRANS-FACTORIAL HepG2 Assay for human Nuclear Receptor Related Protein 1 (NURR1) (AID 2282985). The note with it: HepG2 Attagene TRANS reporter, mRNA readout. In short, it runs like this:
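Cells: HepG2, transiently transfected. Exposure: 24 h. Detection: fluorescence of labelled RT-PCR products separated by capillary electrophoresis; upward fit versus DMSO.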

The target of experiment [14] is Transcriptional activator Myb (Homo sapiens) (UniProt P10242). As to the kind of experiment: ATG_Myb_CIS: Attagene CIS-FACTORIAL HepG2 Assay for human Myeloblastosis (Myb) Proto-Oncogene Transcription Factor (AID 2282986; active means hit-call score of the fitted dose curve at least 0.9, where 1 is the maximum; inactive means score below 0.9). The note with it: HepG2 Attagene CIS-FACTORIAL Myb reporter transcription; actives raise or lower the signal. In short, it runs like this: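 HepG2, transient MRTU transfection (cis-element promoters, endogenous TF activity), 24 h compound exposure. Readout: reporter mRNA via RT-PCR, 6-FAM labeling, HpaI digest, capillary electrophoresis. Gain/loss fit vs DMSO.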
Sequence of Transcriptional activator Myb (Homo sapiens) (P10242 whole entry, looked up): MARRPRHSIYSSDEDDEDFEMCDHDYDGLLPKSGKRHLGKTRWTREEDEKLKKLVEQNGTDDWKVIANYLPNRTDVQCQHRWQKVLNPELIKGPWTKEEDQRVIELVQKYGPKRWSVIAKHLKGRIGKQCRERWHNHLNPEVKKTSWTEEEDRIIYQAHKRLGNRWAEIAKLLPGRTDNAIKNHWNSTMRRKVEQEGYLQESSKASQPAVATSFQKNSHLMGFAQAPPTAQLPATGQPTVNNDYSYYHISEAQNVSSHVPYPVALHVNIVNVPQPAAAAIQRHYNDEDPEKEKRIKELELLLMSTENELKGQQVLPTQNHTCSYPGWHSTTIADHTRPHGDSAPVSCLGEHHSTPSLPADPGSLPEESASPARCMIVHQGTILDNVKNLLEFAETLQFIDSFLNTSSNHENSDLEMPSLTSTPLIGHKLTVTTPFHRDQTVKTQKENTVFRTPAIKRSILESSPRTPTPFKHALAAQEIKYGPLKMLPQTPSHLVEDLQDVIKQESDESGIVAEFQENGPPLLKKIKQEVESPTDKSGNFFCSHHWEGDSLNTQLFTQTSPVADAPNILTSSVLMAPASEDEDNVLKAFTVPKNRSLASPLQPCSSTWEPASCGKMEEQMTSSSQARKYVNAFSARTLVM

In experiment [15] the target is Nuclear respiratory factor 1 (Homo sapiens) (UniProt Q16656). As to the kind of experiment: ATG_NRF1_CIS: Attagene CIS-FACTORIAL HepG2 Assay for human Nuclear Respiratory Factor 1 (NRF1) Orphan Gene (AID 2282987; active means hit-call score of the fitted dose curve at least 0.9, where 1 is the maximum; inactive means score below 0.9). The note with it: HepG2 NRF1 cis-element reporter, Attagene multiplex; actives raise or lower the signal. Summed up:
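Endogenous NRF1-driven reporter transcription measured in transiently transfected human HepG2 liver cells. Readout: reporter mRNA by RT-PCR and capillary electrophoresis with fluorescence detection, 24 h post-dosing. Gain or loss of signal fitted relative to DMSO baseline.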

Experiment [16] deals with Estrogen receptor (Homo sapiens) (UniProt P03372). The experiment is described as follows: ATG_ERa_TRANS: Attagene TRANS-FACTORIAL HepG2 Assay for human Estrogen Receptor alpha (ERa) (AID 2282970). The note with it: HepG2 Attagene TRANS ERa GAL4 reporter, mRNA. In short, it runs like this:
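After 24 h of compound treatment, RNA from HepG2 cells bearing transfected GAL4-UAS reporter constructs is converted to cDNA, amplified and fluorescently labelled. Capillary electrophoresis resolves the ERa-linked reporter; DMSO serves as negative control.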

For experiment [17], the target named is Androgen receptor (Homo sapiens) (UniProt P10275). The experiment is described as follows: ATG_AR_TRANS: Attagene TRANS-FACTORIAL HepG2 Assay for human Androgen Receptor (AR) (AID 2282973). The note with it: HepG2 Attagene TRANS-FACTORIAL AR reporter transcription. Summed up: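 Readout is reporter transcript abundance, quantified by fluorescent RT-PCR products separated on capillary electrophoresis. Human HepG2 liver cells carried transiently transfected NR-Gal4 chimera plus GAL4-UAS reporter constructs and were dosed for 24 h; activity scored upward versus DMSO.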

Experiment [18] is described as follows: ATG_M_06_TRANS: Attagene TRANS-FACTORIAL HepG2 Assay for M06 Transcription Factor (Internal Marker) (AID 2282983). The note with it: HepG2 Attagene TRANS M06 internal marker reporter. In short, it runs like this: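 After a 24 h chemical treatment of transfected HepG2, RNA underwent DNase I treatment, reverse transcription and reporter-specific PCR; labelled, HpaI-digested products were sized by capillary electrophoresis. Signal increase relative to DMSO defined activity.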

For experiment [19], the target named is Glucocorticoid receptor (Homo sapiens) (UniProt P04150). As to the kind of experiment: ATG_GR_TRANS: Attagene TRANS-FACTORIAL HepG2 Assay for human Glucocorticoid Receptor (GR) (AID 2282978).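 Further: activators score as hits since higher reporter transcript over DMSO is fitted.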 The note with it: HepG2 Attagene TRANS GR reporter, mRNA transcription. Summed up: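 Transient MRTU transfection of HepG2 (GAL4-UAS reporters, exogenous NR-GAL4 chimeras), 24 h dosing. Readout: reporter transcript via RT-PCR + capillary electrophoresis fluorescence. Positive direction vs DMSO baseline.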

For experiment [20], the target named is Bile acid receptor (Homo sapiens) (UniProt Q96RI1). The experiment is described as follows: ATG_FXR_TRANS: Attagene TRANS-FACTORIAL HepG2 Assay for Farnesoid X Receptor (FXR) (AID 2282979).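 Further: hits raise reporter mRNA above DMSO so AC50 marks FXR activation.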 The note with it: HepG2 Attagene TRANS FXR-GAL4 reporter transcription. In short, it runs like this: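 Read-out: fluorescent reporter transcripts quantified by capillary electrophoresis after RT-PCR of total RNA. Source cells were HepG2 transiently carrying chimeric NR-GAL4 plus GAL4-UAS reporter units, dosed 24 h. Activity fitted upward relative to DMSO baseline.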

Sequence of Nuclear respiratory factor 1 (Homo sapiens) (Q16656 whole entry, looked up): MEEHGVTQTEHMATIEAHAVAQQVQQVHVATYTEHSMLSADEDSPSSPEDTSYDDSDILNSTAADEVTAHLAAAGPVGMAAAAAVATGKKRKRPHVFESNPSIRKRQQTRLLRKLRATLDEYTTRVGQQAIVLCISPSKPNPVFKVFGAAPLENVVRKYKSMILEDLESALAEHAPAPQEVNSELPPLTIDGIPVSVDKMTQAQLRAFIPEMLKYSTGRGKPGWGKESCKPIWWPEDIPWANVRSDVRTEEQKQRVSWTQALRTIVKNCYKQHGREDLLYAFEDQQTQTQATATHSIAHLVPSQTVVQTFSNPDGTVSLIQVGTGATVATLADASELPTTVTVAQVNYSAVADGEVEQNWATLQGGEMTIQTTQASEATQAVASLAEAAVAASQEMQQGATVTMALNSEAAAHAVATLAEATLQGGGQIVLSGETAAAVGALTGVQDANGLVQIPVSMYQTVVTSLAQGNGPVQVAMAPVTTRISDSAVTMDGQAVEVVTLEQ
Sequence of Nuclear receptor subfamily 4 group A member 2 (Homo sapiens) (P43354 whole entry, looked up): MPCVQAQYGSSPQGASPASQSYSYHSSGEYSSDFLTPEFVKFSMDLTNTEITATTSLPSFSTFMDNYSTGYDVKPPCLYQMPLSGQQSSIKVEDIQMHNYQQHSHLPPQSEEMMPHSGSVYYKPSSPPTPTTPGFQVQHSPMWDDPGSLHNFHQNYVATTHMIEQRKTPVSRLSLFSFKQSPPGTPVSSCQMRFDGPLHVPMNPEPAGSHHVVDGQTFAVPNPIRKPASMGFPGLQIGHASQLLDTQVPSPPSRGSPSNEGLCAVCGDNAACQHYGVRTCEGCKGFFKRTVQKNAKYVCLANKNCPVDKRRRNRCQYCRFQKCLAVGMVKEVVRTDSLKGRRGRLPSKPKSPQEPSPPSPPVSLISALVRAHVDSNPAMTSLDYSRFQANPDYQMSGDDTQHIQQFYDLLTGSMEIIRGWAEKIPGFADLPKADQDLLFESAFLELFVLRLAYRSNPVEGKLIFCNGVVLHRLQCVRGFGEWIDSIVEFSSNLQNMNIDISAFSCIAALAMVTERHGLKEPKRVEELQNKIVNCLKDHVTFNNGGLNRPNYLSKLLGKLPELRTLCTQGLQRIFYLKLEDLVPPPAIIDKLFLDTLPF
Sequence of Oxysterols receptor LXR-beta (Homo sapiens) (P55055 whole entry, looked up, the tested form may be a part): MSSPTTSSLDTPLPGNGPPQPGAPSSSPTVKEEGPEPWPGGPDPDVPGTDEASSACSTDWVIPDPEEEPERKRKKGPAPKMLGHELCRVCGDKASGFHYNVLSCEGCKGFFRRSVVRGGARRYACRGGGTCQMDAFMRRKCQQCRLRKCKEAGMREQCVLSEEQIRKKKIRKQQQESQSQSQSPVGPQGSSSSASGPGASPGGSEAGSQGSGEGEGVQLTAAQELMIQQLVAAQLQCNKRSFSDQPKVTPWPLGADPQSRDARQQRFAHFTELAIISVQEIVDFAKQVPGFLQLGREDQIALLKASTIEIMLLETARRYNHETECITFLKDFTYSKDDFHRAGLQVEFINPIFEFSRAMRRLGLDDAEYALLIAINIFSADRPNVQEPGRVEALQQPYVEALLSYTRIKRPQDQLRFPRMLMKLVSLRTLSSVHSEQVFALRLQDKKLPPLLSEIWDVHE

What is called AC50 is the concentration giving half of the maximal activity seen. In the case of `O=C(CCl)NCO`, the AC50 in experiment [1] was 0.765 µM (active). The molecule was classed as inactive in experiment [2], in experiment [3], in experiment [4], in experiment [5], in experiment [6] and in experiment [7]. In addition, the molecule was called inactive in [8], in experiment [9], in [10], in [11], in experiment [12] and in experiment [13]. Besides, the outcome in experiment [14] and in experiment [15] was inactive.

Turning to `O=C1c2ccccc2C(=O)C1C(=O)C(c1ccccc1)c1ccc(Cl)cc1` (centres undefined), the half-maximal activity concentration (AC50) in [1] is 8.18 µM (active); in [2], 2.93 µM (active); in experiment [5], 5.66 µM (active); in experiment [6] it was 163 µM (active); in experiment [13], 4.69 µM (active); in [14], 173 µM (active). Further, the outcome in experiment [16], in [4], in [17], in [8], in [11] and in experiment [15] was inactive.

As to `Brc1c(Br)c(Br)c(Oc2c(Br)c(Br)c(Br)c(Br)c2Br)c(Br)c1Br`, the molecule was called inactive in experiment [1], in [2], in experiment [3], in [4], in experiment [5] and in [6]. Besides, the molecule was called inactive in [7], in [9], in [18], in experiment [12], in experiment [13] and in [14]. Also, the call in [15] was inactive.

For `CC(F)(F)CC(F)(F)F`, the outcome in experiment [1], in experiment [2], in experiment [3], in experiment [5], in [17] and in [7] was inactive. Further, the call in experiment [19], in [20], in [9], in experiment [18], in experiment [12] and in [14] was inactive. Moreover, the outcome in [15] was inactive.

For `C=CC(=O)NC(C)(C)CC(C)=O`, the molecule was classed as inactive in experiment [1], in [2], in experiment [3], in [5], in experiment [7] and in [9]. The result in experiment [10], in [18], in [12], in [14] and in [15] was inactive.
